ChEMBL document CHEMBL1157539, “Thousands of chemical starting points for antimalarial lead identification” (Nature, 2010)

Assays:
Type in all cases: functional
Plasmodium falciparum [1] = test: GSK_TCMDC: Inhibition of Plasmodium falciparum 3D7 in whole red blood cells, using parasite LDH activity as an index of growth. Test compounds present at 2uM
Plasmodium falciparum [2] = test: GSK_TCMDC: Inhibition of Plasmodium falciparum Dd2 in whole red blood cells, using parasite LDH activity as an index of growth. Test compounds present at 2uM
HepG2 = test: GSK_TCMDC: Percent inhibition of human HepG2 cell line. Test compounds present at 10uM.

## O=C(N[C@@H](Cc1ccccc1)C(=O)NC1CCCCCC1)c1ccc(O)c(-c2cccc(C(F)(F)F)c2)c1
Plasmodium falciparum [1]
  Inhibition: 98%
Plasmodium falciparum [2]
  Inhibition: 70%
HepG2
  Inhibition: 0%

## Cc1cc(-c2ccc(CNCc3ccsc3)cc2)ccc1S(=O)(=O)NCCN1CCCC1.O=C(O)C(F)(F)F
Plasmodium falciparum [1]
  Inhibition: 99%
Plasmodium falciparum [2]
  Inhibition: 49%
HepG2
  Inhibition: 57%

## COc1cc(Cc2cnc(N)nc2N)cc(OCc2cccc(C(=O)O)c2)c1OC.Cl
Plasmodium falciparum [1]
  Inhibition: 92%
Plasmodium falciparum [2]
  Inhibition: 0%
HepG2
  Inhibition: 8%

## COc1ccc(C2c3cc(OC)c(OC)cc3C(=NO)C2C)cc1OC (stereo not given)
Plasmodium falciparum [1]
  Inhibition: 90%
Plasmodium falciparum [2]
  Inhibition: 6%
HepG2
  Inhibition: 20%

## CCOc1cc2ncnc(Nc3cc(Cl)c(Cl)c(Cl)c3)c2cc1OCC.Cl
Plasmodium falciparum [1]
  Inhibition: 100%
Plasmodium falciparum [2]
  Inhibition: 98%
HepG2
  Inhibition: 11%

## CC(Cc1ccc(Cl)cc1)Nc1nc(NC2CCCC2)nc(N2CCC(C#N)(c3ccccc3)CC2)n1 (stereo not given)
Plasmodium falciparum [1]
  Inhibition: 99%
Plasmodium falciparum [2]
  Inhibition: 95%
HepG2
  Inhibition: 15%

## Cc1noc(C)c1-c1cccc(CNCc2ccc(-c3ccc(-c4nc5cc(C(F)(F)F)ccc5[nH]4)s3)cc2)c1.O=C(O)C(F)(F)F
Plasmodium falciparum [1]
  Inhibition: 100%
Plasmodium falciparum [2]
  Inhibition: 99%
HepG2
  Inhibition: 54%

## C=CCNC(=O)CCCNC(=N)N.Cl
Plasmodium falciparum [1]
  Inhibition: 98%
Plasmodium falciparum [2]
  Inhibition: 12%
HepG2
  Inhibition: 0%

## COc1cccc(C2=CC(c3ccccc3)n3ncc(C(=O)Nc4ccc(Cl)cc4)c3N2)c1 (stereo not given)
Plasmodium falciparum [1]
  Inhibition: 88%
Plasmodium falciparum [2]
  Inhibition: 28%
HepG2
  Inhibition: 7%

## Cc1c(C(=O)N2CCCC(C(F)(F)F)C2)sc2cccc(F)c12 (stereo not given)
Plasmodium falciparum [1]
  Inhibition: 99%
Plasmodium falciparum [2]
  Inhibition: 89%
HepG2
  Inhibition: 0%

## CC(=O)N(C)c1cccc(C(=O)Nc2ccc(-c3cccc(-c4nc5cccc(C)c5[nH]4)c3)cc2)c1
Plasmodium falciparum [1]
  Inhibition: 97%
Plasmodium falciparum [2]
  Inhibition: 68%
HepG2
  Inhibition: 86%

## COc1ccc(-c2nc3c(N)nc(N)nc3nc2-c2ccccc2Cl)cc1.COc1ccc(-c2nc3nc(N)nc(N)c3nc2-c2ccccc2Cl)cc1.Cl
Plasmodium falciparum [1]
  Inhibition: 93%
Plasmodium falciparum [2]
  Inhibition: 0%
HepG2
  Inhibition: 45%

## O=C(COc1ccccc1Cc1ccccc1)Nc1cc(Cl)ccc1-n1cncn1
Plasmodium falciparum [1]
  Inhibition: 92%
Plasmodium falciparum [2]
  Inhibition: 93%
HepG2
  Inhibition: 5%

## O=[N+]([O-])c1ccc(Nc2nc(N/N=C/c3cccc(O)c3)nc(N3CCCC3)n2)cc1
Plasmodium falciparum [1]
  Inhibition: 88%
Plasmodium falciparum [2]
  Inhibition: 9%
HepG2
  Inhibition: 0%

## Cc1sc(N2CCN(C)CC2)nc1C(=O)Nc1ccc(F)cc1C(F)(F)F.O=C(O)C(F)(F)F
Plasmodium falciparum [1]
  Inhibition: 92%
Plasmodium falciparum [2]
  Inhibition: 63%
HepG2
  Inhibition: 7%

## Clc1ccc(Nc2nc(-c3ccccn3)cs2)nc1
Plasmodium falciparum [1]
  Inhibition: 95%
Plasmodium falciparum [2]
  Inhibition: 90%
HepG2
  Inhibition: 36%

## O=C(/C=C/c1c(Cl)cccc1Cl)NC1CCC(CN2CCC(c3c[nH]c4ccncc34)CC2)CC1 (stereo not given)
Plasmodium falciparum [1]
  Inhibition: 99%
Plasmodium falciparum [2]
  Inhibition: 100%
HepG2
  Inhibition: 78%

## Cc1ccc(CCC(C)NCC(O)c2cccc(Cl)c2)cc1 (stereo not given)
Plasmodium falciparum [1]
  Inhibition: 97%
Plasmodium falciparum [2]
  Inhibition: 97%
HepG2
  Inhibition: 2%

## COc1ccc(CCN2CC[C@H](Nc3nc(-c4ccc(F)c(F)c4)nc4ccccc34)C2)cc1S(N)(=O)=O.Cl
Plasmodium falciparum [1]
  Inhibition: 99%
Plasmodium falciparum [2]
  Inhibition: 64%
HepG2
  Inhibition: 18%

## COc1ccc(CNC(=O)NC2CCN(c3ccnc(Nc4ccc(F)cc4)n3)C2)cc1 (stereo not given)
Plasmodium falciparum [1]
  Inhibition: 91%
Plasmodium falciparum [2]
  Inhibition: 78%
HepG2
  Inhibition: 4%

## Fc1ccc(OC2CN(c3nccc(NCc4ccccc4Cl)n3)C2)cc1
Plasmodium falciparum [1]
  Inhibition: 98%
Plasmodium falciparum [2]
  Inhibition: 99%
HepG2
  Inhibition: 0%

## O=C(C1CCN(c2nnnn2-c2ccccc2)CC1)N1CCc2ccccc2C1
Plasmodium falciparum [1]
  Inhibition: 97%
Plasmodium falciparum [2]
  Inhibition: 97%
HepG2
  Inhibition: 0%

## CC(=Nc1ccc(Cl)c(Cl)c1)N(C)C.Cl
Plasmodium falciparum [1]
  Inhibition: 98%
Plasmodium falciparum [2]
  Inhibition: 0%
HepG2
  Inhibition: 0%

## COc1cc(NC(=O)Nc2ccc(Br)cc2C(=O)Nc2ccc(Br)cc2)cc(OC)c1OC
Plasmodium falciparum [1]
  Inhibition: 99%
Plasmodium falciparum [2]
  Inhibition: 98%
HepG2
  Inhibition: 0%

## O=C(/C=C/c1ccc(Cl)c(Cl)c1)NCCCCCN1CCC(CCNC(=O)C2(c3ccc(Cl)cc3)CC2)CC1
Plasmodium falciparum [1]
  Inhibition: 91%
Plasmodium falciparum [2]
  Inhibition: 16%
HepG2
  Inhibition: 96%

## O=C(CCC1CCCCC1)NCCNc1cccc2ccccc12
Plasmodium falciparum [1]
  Inhibition: 90%
Plasmodium falciparum [2]
  Inhibition: 57%
HepG2
  Inhibition: 7%

## Cc1ccc(NC(=O)c2cccc(CN3CCCN(CC4CCCCC4)CC3)c2)cc1F.O=C(O)C(F)(F)F
Plasmodium falciparum [1]
  Inhibition: 85%
Plasmodium falciparum [2]
  Inhibition: 42%
HepG2
  Inhibition: 22%

## Cc1nc(C)c(-c2ccc(Br)cc2)c(O)c1Br
Plasmodium falciparum [1]
  Inhibition: 98%
Plasmodium falciparum [2]
  Inhibition: 95%
HepG2
  Inhibition: 9%

## CC1CCC(NCc2ccc3c(CNC4CCC(C)CC4)c(O)ccc3c2O)CC1.Cl (stereo not given)
Plasmodium falciparum [1]
  Inhibition: 100%
Plasmodium falciparum [2]
  Inhibition: 99%
HepG2
  Inhibition: 4%

## CNCc1ccc(-c2ccc3ccnc(N)c3c2)cc1
Plasmodium falciparum [1]
  Inhibition: 94%
Plasmodium falciparum [2]
  Inhibition: 98%
HepG2
  Inhibition: 46%
